# PubChem BioAssay (NCI)
# Where “and” joins values, the source holds several entries; their conditions need not be identical. Identical values can stand only once. About 79,000 compounds went through this panel and 15% of them were active in at least one assay; those are over-represented in the sample as a whole. Values without a mark were called inactive. Calls of active or inactive are those of the source. Cut-off read from the data, not from the text of the source: active = growth inhibition above about 70%; inactive = the rest.
# Tests used:
# [1] = NCI Yeast Anticancer Drug Screen. Data for the rad52 strain (AID 147);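 note: 0% = growth of vehicle-treated control cultures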; conditions: S. cerevisiae rad52 mutant growth inhibition, hits give high values
# Method in brief: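 DNA repair-defective yeast; compound exposure; growth scored against vehicle controls.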
# [2] = NCI Yeast Anticancer Drug Screen. Data for the wt1 strain (AID 149);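 note: 0% = growth of vehicle-treated wt1 cultures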; conditions: S. cerevisiae wt1 strain (SPY 50644) growth inhibition, hits give high values
# Method in brief: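 wt1 yeast, compound-treated; % growth inhibition vs vehicle control.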
# [3] = NCI Yeast Anticancer Drug Screen. Data for the rad50EPP+ strain (AID 151);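 note: 0% = growth of vehicle-treated control cultures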; conditions: S. cerevisiae rad50 mutant strain, hits give high values
# Method in brief: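 rad50EPP+ yeast treated with test compounds. Readout: growth vs vehicle control.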
# [4] = NCI Yeast Anticancer Drug Screen. Data for the rad50 strain (AID 155);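 note: 0% = growth of vehicle-only cultures of the same strain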; conditions: S. cerevisiae rad50 strain growth inhibition, hits give high values
# Method in brief: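 Genetically altered yeast (DNA repair pathway); compound treatment; growth inhibition vs vehicle ctrl.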
# [5] = NCI Yeast Anticancer Drug Screen. Data for the mec2-1 strain (AID 157); conditions: S. cerevisiae mec2-1 strain, hits give high values
# Method in brief: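 Growth inhibition is read against vehicle-treated controls after compound exposure of the mec2-1 yeast strain, which is defective in DNA damage repair or cell cycle control.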
# [6] = NCI Yeast Anticancer Drug Screen. Data for the rad14 strain (AID 159);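 note: 0% = growth of vehicle-treated control cultures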; conditions: S. cerevisiae rad14 strain growth inhibition, hits give high values
# Method in brief: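 Test compounds were applied to a repair-deficient yeast strain. Its growth was then compared with that of cultures given vehicle alone, and inhibition was expressed relative to those controls.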
# [7] = NCI Yeast Anticancer Drug Screen. Data for the sgs1 mgt1 strain (AID 161);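 note: 0% = growth of cultures given vehicle only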; conditions: S. cerevisiae sgs1 mgt1 strain, hits give high values
# Method in brief: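 Percent growth inhibition was derived by comparing compound-exposed mutant yeast with vehicle-exposed cultures. The strain carries alterations in DNA damage repair.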
# [8] = NCI Yeast Anticancer Drug Screen. Data for the CLN2oe strain (AID 163);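 note: 0% = growth of vehicle-only control cultures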; conditions: S. cerevisiae CLN2oe strain, hits give high values
# Method in brief: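 Compound-treated yeast; growth vs vehicle ctrl = % inhibition. Genetically altered strain (cell-cycle control).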
# [9] = NCI Yeast Anticancer Drug Screen. Data for the cln2 rad14 strain (AID 165);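 note: 0% = growth equal to vehicle treated cultures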; conditions: S. cerevisiae cln2 rad14 strain, hits give high values
# Method in brief: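 Growth inhibition, relative to vehicle-treated controls, is the read-out. The test organism is a yeast strain with defined genetic alterations, cln2 rad14.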
# [10] = NCI Yeast Anticancer Drug Screen. Data for the bub3 strain (AID 167); conditions: S. cerevisiae bub3 mutant strain, hits give high values
# Method in brief: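 Yeast carrying a defined mutation is treated with each compound, and growth is compared with that of vehicle-exposed cells to give inhibition.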
# [11] = NCI Yeast Anticancer Drug Screen. Data for the wt2 strain (AID 169);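 note: 0% = growth of vehicle-treated yeast cultures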; conditions: S. cerevisiae wt2 strain growth inhibition, hits give high values
# Method in brief: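 Compound exposure of yeast; growth compared with vehicle controls; inhibition reported.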
# [12] = NCI Yeast Anticancer Drug Screen. Data for the mlh1 strain (AID 171);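 note: 0% = growth of vehicle-treated control cultures of the same strain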; conditions: S. cerevisiae mlh1 strain growth inhibition, hits give high values
# Method in brief: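 Compounds are applied to a genetically altered yeast strain, and its growth is compared with that of vehicle-treated cultures to give percent inhibition.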
# [13] = NCI Yeast Anticancer Drug Screen. Data for the sgs1 strain (AID 173);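 note: 0% = growth of vehicle-only control cultures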; conditions: S. cerevisiae sgs1 mutant, hits give high values
# Method in brief: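 Compounds applied to genetically altered yeast; growth compared with vehicle-treated cultures to give % inhibition.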
# [14] = NCI Yeast Anticancer Drug Screen. Data for the mlh1 rad18 strain (AID 175); conditions: S. cerevisiae mlh1 rad18 strain growth inhibition, hits give high values
# Method in brief: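 Cells of a genetically altered yeast strain, deficient in DNA damage repair, were treated with compound. Their growth was then compared with that of vehicle-treated cultures to give inhibition.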
# [15] = NCI Yeast Anticancer Drug Screen. Data for the rad18 strain (AID 177); conditions: S. cerevisiae rad18 mutant growth inhibition, hits give high values
# Method in brief: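 Compounds are applied to a repair-deficient yeast strain, and growth is compared with that of vehicle-treated cultures to give percent inhibition.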
# [16] = at 5.0 µM (retest, dose inferred, filed as 0.5)
# [17] = at 50.0 µM (retest, dose inferred, filed as 5.0)
smiles,measurement,setting,value
Clc1cc(Cc2ccc(N=C/C=C/c3ccccc3)c(Cl)c2)ccc1N=C/C=C\c1ccccc1,growth inhibition,[1]; at 1.2 µM,11%
same,growth inhibition,[1]; at 3.7 µM,-1%
same,growth inhibition,[1]; at 11.0 µM,4%
same,growth inhibition,[1]; at 33.0 µM,9%
same,growth inhibition,[1]; at 100.0 µM,30%
same,growth inhibition,[2]; at 1.2 µM,-5%
same,growth inhibition,[2]; at 3.7 µM,-4%
same,growth inhibition,[2]; at 11.0 µM,-5%
same,growth inhibition,[2]; at 33.0 µM,1%
same,growth inhibition,[2]; at 100.0 µM,14%
same,growth inhibition,[3]; at 1.2 µM,18%
same,growth inhibition,[3]; at 3.7 µM,-4%
same,growth inhibition,[3]; at 11.0 µM,15%
same,growth inhibition,[3]; at 33.0 µM,15%
same,growth inhibition,[3]; at 100.0 µM,21%
same,growth inhibition,[4]; at 1.2 µM,13%
same,growth inhibition,[4]; at 3.7 µM,3%
same,growth inhibition,[4]; [16],100% (active)
same,growth inhibition,[4]; at 11.0 µM,8%
same,growth inhibition,[4]; at 33.0 µM,5%
same,growth inhibition,[4]; [17],100% (active)
same,growth inhibition,[4]; at 50.0 µM,71.3% (active)
same,growth inhibition,[4]; at 100.0 µM,32%
same,growth inhibition,[5]; at 1.2 µM,17%
same,growth inhibition,[5]; at 3.7 µM,20%
same,growth inhibition,[5]; [16],100% (active)
same,growth inhibition,[5]; at 11.0 µM,9%
same,growth inhibition,[5]; at 33.0 µM,-11%
same,growth inhibition,[5]; [17],99% (active)
same,growth inhibition,[5]; at 50.0 µM,33.1%
same,growth inhibition,[5]; at 100.0 µM,19%
same,growth inhibition,[6]; at 1.2 µM,-8%
same,growth inhibition,[6]; at 3.7 µM,-20%
same,growth inhibition,[6]; at 11.0 µM,-14%
same,growth inhibition,[6]; at 33.0 µM,-19%
same,growth inhibition,[6]; at 100.0 µM,19%
same,growth inhibition,[7]; [16],-23%
same,growth inhibition,[7]; [17],88% (active)
same,growth inhibition,[7]; at 50.0 µM,62.7%
same,growth inhibition,[8]; at 1.2 µM,-3%
same,growth inhibition,[8]; at 3.7 µM,-18%
same,growth inhibition,[8]; at 11.0 µM,-20%
same,growth inhibition,[8]; at 33.0 µM,-31%
same,growth inhibition,[8]; at 100.0 µM,3%
same,growth inhibition,[9]; [16],14%
same,growth inhibition,[9]; [17],74% (active)
same,growth inhibition,[9]; at 50.0 µM,58.8%
same,growth inhibition,[10]; at 1.2 µM,-12%
same,growth inhibition,[10]; at 3.7 µM,1%
same,growth inhibition,[10]; [16],30%
same,growth inhibition,[10]; at 11.0 µM,-9%
same,growth inhibition,[10]; at 33.0 µM,-9%
same,growth inhibition,[10]; [17],86% (active)
same,growth inhibition,[10]; at 50.0 µM,54.1%
same,growth inhibition,[10]; at 100.0 µM,-7%
same,growth inhibition,[11]; at 1.2 µM,-11%
same,growth inhibition,[11]; at 3.7 µM,-17%
same,growth inhibition,[11]; at 11.0 µM,-8%
same,growth inhibition,[11]; at 33.0 µM,4%
same,growth inhibition,[11]; at 100.0 µM,26%
same,growth inhibition,[12]; at 1.2 µM,-16%
same,growth inhibition,[12]; at 3.7 µM,-9%
same,growth inhibition,[12]; at 11.0 µM,-17%
same,growth inhibition,[12]; at 33.0 µM,-10%
same,growth inhibition,[12]; at 100.0 µM,12%
same,growth inhibition,[13]; at 1.2 µM,12%
same,growth inhibition,[13]; at 3.7 µM,7%
same,growth inhibition,[13]; at 11.0 µM,8%
same,growth inhibition,[13]; at 33.0 µM,8%
same,growth inhibition,[13]; at 100.0 µM,41%
same,growth inhibition,[14]; [16],100% (active)
same,growth inhibition,[14]; [17],100% (active)
same,growth inhibition,[14]; at 50.0 µM,64.7%
same,growth inhibition,[15]; at 1.2 µM,1%
same,growth inhibition,[15]; at 3.7 µM,-11%
same,growth inhibition,[15]; at 11.0 µM,-20%
same,growth inhibition,[15]; at 33.0 µM,-25%
same,growth inhibition,[15]; at 100.0 µM,24%
O=C(NCCCCCN1CCC2(CCCCC2)CC1)C(C1CCCCC1)C1CCCCC1,growth inhibition,[1]; at 1.2 µM,23%
same,growth inhibition,[1]; at 3.7 µM,5%
same,growth inhibition,[1]; at 11.0 µM,65%
same,growth inhibition,[1]; at 33.0 µM,100% (active)
same,growth inhibition,[1]; at 100.0 µM,97% (active)
same,growth inhibition,[2]; at 1.2 µM,-63%
same,growth inhibition,[2]; at 3.7 µM,-5%
same,growth inhibition,[2]; at 11.0 µM,6%
same,growth inhibition,[2]; at 33.0 µM,85% (active)
same,growth inhibition,[2]; at 100.0 µM,98% (active)
same,growth inhibition,[3]; at 1.2 µM,-1%
same,growth inhibition,[3]; at 3.7 µM,0%
same,growth inhibition,[3]; at 11.0 µM,3%
same,growth inhibition,[3]; at 33.0 µM,10%
same,growth inhibition,[3]; at 100.0 µM,99% (active)
same,growth inhibition,[4]; at 1.2 µM,-1%
same,growth inhibition,[4]; at 3.7 µM,11%
same,growth inhibition,[4]; [16],-7%
same,growth inhibition,[4]; at 11.0 µM,46%
same,growth inhibition,[4]; at 33.0 µM,97% (active)
same,growth inhibition,[4]; [17],99% (active)
same,growth inhibition,[4]; at 50.0 µM,99.5% (active)
same,growth inhibition,[4]; at 100.0 µM,99% (active)
same,growth inhibition,[5]; at 1.2 µM,22%
same,growth inhibition,[5]; at 3.7 µM,-5%
same,growth inhibition,[5]; [16],-22%
same,growth inhibition,[5]; at 11.0 µM,42%
same,growth inhibition,[5]; at 33.0 µM,100% (active)
same,growth inhibition,[5]; [17],98% (active)
same,growth inhibition,[5]; at 50.0 µM,99.3% (active)
same,growth inhibition,[5]; at 100.0 µM,98% (active)
same,growth inhibition,[7]; [16],-15%
same,growth inhibition,[7]; [17],99% (active)
same,growth inhibition,[7]; at 50.0 µM,99.6% (active)
same,growth inhibition,[8]; at 1.2 µM,-4%
same,growth inhibition,[8]; at 3.7 µM,4%
same,growth inhibition,[8]; at 11.0 µM,78% (active)
same,growth inhibition,[8]; at 33.0 µM,99% (active)
same,growth inhibition,[8]; at 100.0 µM,99% (active)
same,growth inhibition,[9]; [16],70% (active)
same,growth inhibition,[9]; [17],99% (active)
same,growth inhibition,[9]; at 50.0 µM,98.8% (active)
same,growth inhibition,[10]; at 1.2 µM,-2%
same,growth inhibition,[10]; at 3.7 µM,2%
same,growth inhibition,[10]; [16],-17%
same,growth inhibition,[10]; at 11.0 µM,80% (active)
same,growth inhibition,[10]; at 33.0 µM,99% (active)
same,growth inhibition,[10]; [17],100% (active)
same,growth inhibition,[10]; at 50.0 µM,99.2% (active)
same,growth inhibition,[10]; at 100.0 µM,99% (active)
same,growth inhibition,[12]; at 1.2 µM,0%
same,growth inhibition,[12]; at 3.7 µM,7%
same,growth inhibition,[12]; at 11.0 µM,76% (active)
same,growth inhibition,[12]; at 33.0 µM,99% (active)
same,growth inhibition,[12]; at 100.0 µM,94% (active)
same,growth inhibition,[13]; at 1.2 µM,2%
same,growth inhibition,[13]; at 3.7 µM,24%
same,growth inhibition,[13]; at 11.0 µM,86% (active)
same,growth inhibition,[13]; at 33.0 µM,99% (active)
same,growth inhibition,[13]; at 100.0 µM,98% (active)
same,growth inhibition,[14]; [16],-3%
same,growth inhibition,[14]; [17],99% (active)
same,growth inhibition,[14]; at 50.0 µM,99.5% (active)
same,growth inhibition,[15]; at 1.2 µM,8%
same,growth inhibition,[15]; at 3.7 µM,11%
same,growth inhibition,[15]; at 11.0 µM,69%
same,growth inhibition,[15]; at 33.0 µM,100% (active)
same,growth inhibition,[15]; at 100.0 µM,98% (active)
O=Nn1c2ccccc2c2ccccc21,growth inhibition,[1]; at 1.2 µM,-15%
same,growth inhibition,[1]; at 3.7 µM,-18%
same,growth inhibition,[1]; at 11.0 µM,-22%
same,growth inhibition,[1]; at 33.0 µM,5%
same,growth inhibition,[1]; at 100.0 µM,68%
same,growth inhibition,[2]; at 1.2 µM,2%
same,growth inhibition,[2]; at 3.7 µM,21%
same,growth inhibition,[2]; at 11.0 µM,7%
same,growth inhibition,[2]; at 33.0 µM,9%
same,growth inhibition,[2]; at 100.0 µM,60%
same,growth inhibition,[3]; at 1.2 µM,0%
same,growth inhibition,[3]; at 3.7 µM,18%
same,growth inhibition,[3]; at 11.0 µM,9%
same,growth inhibition,[3]; at 33.0 µM,50%
same,growth inhibition,[3]; at 100.0 µM,79% (active)
same,growth inhibition,[4]; at 1.2 µM,12%
same,growth inhibition,[4]; at 3.7 µM,-1%
same,growth inhibition,[4]; [16],-13%
same,growth inhibition,[4]; at 11.0 µM,-3%
same,growth inhibition,[4]; at 33.0 µM,23%
same,growth inhibition,[4]; [17],13%
same,growth inhibition,[4]; at 50.0 µM,27.5% and 25.4%
same,growth inhibition,[4]; at 100.0 µM,83% (active)
same,growth inhibition,[5]; at 1.2 µM,-17%
same,growth inhibition,[5]; at 3.7 µM,2%
same,growth inhibition,[5]; [16],-1%
same,growth inhibition,[5]; at 11.0 µM,1%
same,growth inhibition,[5]; at 33.0 µM,21%
same,growth inhibition,[5]; [17],9%
same,growth inhibition,[5]; at 50.0 µM,16.7% and 11.6%
